POLB inh – inhibitors of human DNA polymerase beta. Pol beta primer extension/strand displacement, fluorescence kinetic. Potency, µM (series often up to 114 µM), for inactives: at the top dose activity change, negative = inhibition, hits mostly inhibitors. P06746. hit rate 1.3% among 340,000; note: % is set by controls: 0 for no effect and ±100 for the full control effect
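Human Pol beta at 10 nM; strand-displacement substrate 50 nM final. Compound exposure 15 min at room temperature before start, reaction 10 min at room temperature.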
TDP1 inh – blocks human tyrosyl-DNA phosphodiesterase 1; recombinant TDP1, AlphaScreen DNA substrate cleavage; Potency, µM (titrated, usually from 130 µM), for inactives: at the top dose activity change, negative = inhibition, most hits filed as inhibitors; hit rate 0.28% among 350,000; note: % is set by controls: 0 for no effect and ±100 for the full control effect; nearly all actives have a fitted effect of over 40% in size
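Enzyme-compound mixtures sat 15 min at room temperature, followed by a 5 min reaction with 15 nM final substrate and 10 min with AlphaScreen beads. Recombinant human Tdp1 was used at 1 nM final.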
Pol eta inh – blocks human DNA polymerase eta activity. Q9Y253. recombinant Pol eta, fluorescent DNA replication assay. Potency, µM (doses to about 114 µM), for the others: top-dose activity change, negative = inhibition, most hits filed as inhibitors. hit rate 1.2% among 390,000. AID 588591; note: % is set by controls: 0 for no effect and ±100 for the full control effect
Target sequence (Q9Y253 whole entry, looked up): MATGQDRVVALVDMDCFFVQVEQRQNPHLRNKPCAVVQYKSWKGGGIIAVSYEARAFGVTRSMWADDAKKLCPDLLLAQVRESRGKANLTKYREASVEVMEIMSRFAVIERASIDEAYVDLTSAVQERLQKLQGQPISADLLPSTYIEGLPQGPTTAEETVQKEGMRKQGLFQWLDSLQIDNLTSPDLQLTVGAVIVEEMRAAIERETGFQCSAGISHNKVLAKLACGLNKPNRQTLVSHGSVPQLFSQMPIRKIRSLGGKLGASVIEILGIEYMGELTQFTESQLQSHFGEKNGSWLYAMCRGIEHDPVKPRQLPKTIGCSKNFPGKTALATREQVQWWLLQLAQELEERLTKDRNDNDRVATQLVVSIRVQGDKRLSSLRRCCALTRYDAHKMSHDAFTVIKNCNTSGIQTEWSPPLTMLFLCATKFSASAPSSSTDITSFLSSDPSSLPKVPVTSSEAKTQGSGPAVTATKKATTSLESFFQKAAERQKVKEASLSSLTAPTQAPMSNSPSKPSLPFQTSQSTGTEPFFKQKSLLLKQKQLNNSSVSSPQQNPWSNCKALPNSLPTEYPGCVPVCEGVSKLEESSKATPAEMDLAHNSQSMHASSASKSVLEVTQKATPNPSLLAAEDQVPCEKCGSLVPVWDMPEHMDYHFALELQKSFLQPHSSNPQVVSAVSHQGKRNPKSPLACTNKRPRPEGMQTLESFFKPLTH
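Pol eta at 10 nM preincubated with compounds 15 min at room temperature; reaction started with fluorescent substrate (50 nM final) and read kinetically at 0 and 10 min.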
POLK inh – DNA polymerase kappa (human) inhibition | Q9UBT6 | AID 588579 | purified Pol kappa, fluorescent DNA synthesis assay, 10 min | hit rate 0.53% among 400,000 | Potency, µM (titrated, usually from 107 µM), without a hit: top-dose activity, negative = inhibition, actives largely listed as inhibitors; note: % is set by controls: 0 for no effect and ±100 for the full control effect
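10 nM Pol kappa preincubated 15 min at room temperature with compounds, then reaction started with substrate at 50 nM final. Fluorescence read kinetically at 0 and 10 min; buffer-only wells served as negative control.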
Pol iota inh – inhibitors of human DNA polymerase iota. Pol iota fluorescent replication assay, 10 min. hit rate 1% among 390,000. Potency, µM (series often up to 115 µM), for the others: at the top dose activity, negative = inhibition, usual class: inhibitors
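Pol iota at 10 nM preincubated 15 min with compounds at room temperature; reaction started with fluorescent substrate, 50 nM final. Fluorescence read kinetically at 0 and 10 min; buffer-only wells as negative control.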
Active calls of the source: *; ? = inconclusive; · = no result given; [ ] = remark or other dose. This is a sample that favours compounds with a hit; in the whole collection about 2.4% have one here. Calls come from the whole dose curve; as a rule, active = well fitted curve in the direction sought with a large enough effect; inconclusive = small, poorly fitted or top-dose-only effect, or another doubt; inactive = no such curve, though single readings can be large; an effect the other way counts as inactive or inconclusive. Potency is the fitted concentration of half-maximal effect.

SMILES	POLB inh	TDP1 inh	Pol eta inh	POLK inh	Pol iota inh
Cc1cc2nc(-c3ccc(OCc4ccccc4F)cc3)cc(C(F)(F)F)n2n1	4%	2%	-21%	-2%	?
Cc1ccc(-n2c(SCc3ccccc3)nc3c([nH]c4ccccc43)c2=O)cc1	1%	5%	0%	-3%[60.1 µM]	3%
Cc1ccc(C)n1-c1cccc(NC(=O)c2ccccc2)c1	16µM*	0%	?	-13%	1%
CCOc1ccc(N=Nc2c(=O)[nH]n3c(=O)c4c([nH]c23)CCCC4)cc1	50µM*	13%	-18%	-12%	20%
Cc1nc(S/C(=C/c2ccc(-c3ccc(Cl)cc3)o2)C(=O)O)n[nH]1	18%	3%	25µM*	-21%	-5%
CC1=NN(c2ccc(C)cc2C)C(=O)C1C(c1ccccc1O)C1C(=O)N(c2ccc(C)cc2C)N=C1C (centres undefined)	39%	4%	-9%	-11%	0.89µM*
CCOC(=O)/C=C1\SCC(=O)N1CC(=O)Nc1ccc(OC)c(OC)c1	1%	0%	-6%	-6%	4%
NC(=S)N=Nc1c(O)n(Cc2ccccc2)c2ccccc12	1%	3%	1%	-3%	10%
O=C(COc1ccc(Cl)cc1)OCC(=O)N1CCCCCC1	35µM*	1%	-3%	4%	2%
Cc1c2ccccc2nc2c(F)c(NC(C)C)c(F)c(F)c12	3%	1%	-3%	?	18µM*
CCOC(=O)c1cccc(NC(=O)c2cncc(Br)c2)c1	4%	2%	2%	79µM*	89µM*
Cc1ccc(-n2c(SCC(=O)NCc3ccco3)nc3nc4c(cc3c2=O)COC(C)(C)C4)cc1	79µM*	0%	?	-7%	?
O=C(c1cc([N+](=O)[O-])ccc1Cl)N1CCN(c2ccccc2)CC1	27%	8%	-7%	-10%	149%
CC[N+](CC)(CC)c1ccc(/C=C/c2ccc3ccccc3n2)cc1	·	·	·	45µM*	-5%
O=C1CCc2cc(S(=O)(=O)Nc3ccc(-c4ccccc4)cc3)ccc2N1	·	3%	·	·	·
CCN(C(=O)CN1CCN(c2ccc(O)cc2)CC1)c1c(N)n(Cc2ccccc2)c(=O)[nH]c1=O	45µM*	·	12%	-36%	?
Cn1c2cc(C=O)sc2c2cnn(Cc3ccccc3F)c(=O)c21	·	-2%	·	·	·
O=C(N/N=C/c1cccnc1)c1ccc(O)cc1	20%	·	-3%	-10%	5%
COc1ccc(NC(=O)c2cc([N+](=O)[O-])ccc2NC(=O)CNCc2ccccn2)c(OC)c1	-11%	8%	4%	-4%	82%
O=C(Nc1ccc(Br)cn1)c1cccc(-c2cc3ccccc3oc2=O)c1	?	-8%	?	-25%	-15%
Cc1nn(Cc2nc(-c3cccs3)no2)c(C)c1Br	35µM*	-2%	-13%	-1%	0%
CCCN(CC(=O)Nc1ccccc1C)C(=O)Cc1c(C)nc2ccccc2c1C	·	-11%[56.1 µM]	?	-32%	79µM*
Cc1ccc2c(c1)cc1c(=O)n(CC(=O)NC(C)CCc3ccccc3)nc(C)n12 (centres undefined)	14%	-1%	1%	12%	20%
O=C(O)CCN1C(=O)/C(=C\c2cccc(OCc3ccccc3)c2)SC1=S	-2%	2%	-6%	-19%	28%
Cc1cc(C(=O)N/N=C/c2ccc(-c3ccccc3Cl)o2)n[nH]1	10µM*	-14%	?	?	-55%
SMILES	POLB inh	TDP1 inh	Pol eta inh	POLK inh	Pol iota inh
COc1ccccc1N(C(=O)CCl)c1cn(C(C)=O)c2ccccc12	-8%	6%	45µM*	-11%	-10%
O=P1(O)OP(=O)(O)OP(=O)(O)O1.[Al]	·	8%	·	17%[60.1 µM]	·
COC(=O)c1ccc2c(c1O)C(=O)c1ccccc1C2=O	-3%	-1%	-8%	-8%	?
COc1ccc(/C=N/N=C2/NC(=O)C(CC(=O)O)S2)cc1OCc1ccccc1Cl (centres undefined)	-13%	-15%	?	2%	0%
O=S(=O)(c1ccccc1)c1nnn2c1nc(NC1CCCCC1)c1sccc12	12%	-3%	-2%	-3%	5%
CCC(NC(=O)CCc1c(C)c2cc3c(C)c(C)oc3cc2oc1=O)C(=O)N[C@@H](Cc1ccccc1)C(=O)O (some centres undefined)	32µM*	·	?	12%	8%
O=C(C[n+]1ccccc1Br)c1ccc2c(c1)CCCC2	·	·	·	?	71µM*
NS(=O)(=O)c1ccc(CCNC(=O)CCC(=O)c2cccs2)cc1	·	-3%	89µM*	-18%	-19%
Cc1nc2ccc(-c3nc4ccccc4[nH]3)cc2[nH]1	13µM*	0%	-4%	-37%	?
